The record followed here is PubChem BioAssay (NCI).

Among the test systems are NCI-H23 lung; NCI-H226 lung; NCI-H322M lung; HOP-62 NSCLC; NCI-H460 lung; NCI-H522 lung; A549/ATCC NSCLC; 786-0 renal; COLO 205 colon; DU-145 prostate; K-562 leukemia; MALME-3M melanoma; MDA-MB-231 breast; RXF 393 renal; SF-268 CNS; SF-295 CNS; SF-539 CNS; UACC-257 melanoma; M14 melanoma.
Holding throughout (test): NCI-60 one-dose screen, 48 h (100 = growth as untreated, 0 = no growth, -100 = all killed)
What all share (settings): 10 µM unless noted

About 83,000 compounds went through this panel and 20% of them were active in at least one assay; those are over-represented in the sample as a whole.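 Step 1: grow cells in 96-well plates. Step 2: add test compound at a single concentration. Step 3: incubate 48 h. Step 4: record percent growth.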 A number with no mark means an inactive call. The source made the active and inactive calls. The calls were made as follows: active = growth percent below 10; inactive = the rest.

As for `O=[N+]([O-])c1ccc(N/N=C/c2ccccc2O)nc1`, the growth in the test with NCI-H23 lung was 33.9%; with NCI-H226 lung, 83.3%; in the test with NCI-H322M lung, 39.6%; in the test on HOP-62 NSCLC, 32.7%; in the test with NCI-H460 lung it was 15%; in the test with NCI-H522 lung, 9.71% (active). The growth in the test on A549/ATCC NSCLC was 31.4%; with 786-0 renal, 21.8%; in the test on COLO 205 colon it was 14.6%; with DU-145 prostate, 48.7%; with K-562 leukemia, 21.9%; in the test with MALME-3M melanoma, 78.5%. The growth with MDA-MB-231 breast was 52.3%; with RXF 393 renal, 38.1%; in the test with SF-268 CNS, 40.1%; in the test with SF-295 CNS, 35.2%; in the test on SF-539 CNS it was 42.9%; in the test with UACC-257 melanoma, 32%. Also, the growth in the test with M14 melanoma was 29.5%.

For the compound `CN1C2CCC1/C(=C\c1ccc(Cl)cc1)C(=O)/C2=C/c1ccc(Cl)cc1`, the growth is 62.4% in the test with NCI-H23 lung; 73.8% in the test on NCI-H226 lung; 72.4% in the test on NCI-H322M lung; 85.8% in the test with HOP-62 NSCLC; 47% in the test with NCI-H460 lung; 54.7% with NCI-H522 lung. Besides, the growth in the test on A549/ATCC NSCLC was 63.7%; in the test with 786-0 renal it was 75.4%; in the test on COLO 205 colon, 41.7%; in the test on DU-145 prostate it was 41.8%; with K-562 leukemia, 34.3%; with MALME-3M melanoma, 73.7%. Also, the growth is 67% with MDA-MB-231 breast; 87.2% with RXF 393 renal; 60.5% with SF-268 CNS; 77.4% with SF-295 CNS; 91.5% with SF-539 CNS; 60.9% in the test with UACC-257 melanoma. In addition, the growth in the test with M14 melanoma is 63.8%.

On to `OC(CCCCCCCCC(O)CN1CCc2ccccc2C1)CN1CCc2ccccc2C1` (configuration not stated), for which the growth was 101% in the test with NCI-H23 lung; 99.9% with NCI-H226 lung; 87.5% with NCI-H322M lung; 103% in the test on HOP-62 NSCLC; 108% in the test on NCI-H460 lung; 105% in the test with NCI-H522 lung. Also, the growth in the test with A549/ATCC NSCLC was 101%; in the test on 786-0 renal, 94.7%; in the test with COLO 205 colon, 101%; with DU-145 prostate it was 108%; in the test with K-562 leukemia it was 97.3%; in the test on MALME-3M melanoma it was 97.5%. Further, the growth in the test on MDA-MB-231 breast was 98%; with RXF 393 renal, 110%; with SF-268 CNS it was 102%; with SF-295 CNS it was 83.2%; with SF-539 CNS it was 101%; in the test with UACC-257 melanoma it was 98.5%. The growth in the test on M14 melanoma is 109%.

Regarding `COc1cc(/C=N/NC(=O)Cn2c(-c3ccc(C)o3)nc3ccccc32)ccc1OCc1ccccc1`, the growth is 91.1% in the test on NCI-H23 lung; 84.4% in the test on NCI-H226 lung; 85.7% in the test on NCI-H322M lung; 89.8% in the test on HOP-62 NSCLC; 91.5% in the test on NCI-H460 lung; 73.6% in the test on NCI-H522 lung. Moreover, the growth is 72.9% in the test with A549/ATCC NSCLC; 99% with 786-0 renal; 102% in the test on COLO 205 colon; 105% with DU-145 prostate; 65.5% in the test with K-562 leukemia; 115% in the test on MALME-3M melanoma. The growth with MDA-MB-231 breast was 78.7%; in the test on RXF 393 renal, 85.6%; in the test on SF-268 CNS it was 76.1%; in the test on SF-295 CNS it was 91.7%; in the test with SF-539 CNS, 103%; in the test on UACC-257 melanoma it was 89.5%. Moreover, in the test on M14 melanoma, the growth is 85.2%.

As for `CCCCc1nc(Cl)c(C2CC(c3ccc(S(N)(=O)=O)cc3)=NN2c2ccc(C#N)cc2)[nH]1` (configuration not stated), the growth is 98.5% with NCI-H23 lung; 79.6% with NCI-H226 lung; 81.3% with NCI-H322M lung; 90.5% in the test with HOP-62 NSCLC; 95.5% with NCI-H460 lung; 68% in the test with NCI-H522 lung. Moreover, the growth with A549/ATCC NSCLC is 94.6%; with 786-0 renal, 84.6%; in the test on COLO 205 colon it was 87.8%; in the test on DU-145 prostate, 104%; in the test on K-562 leukemia it was 69.5%; with MALME-3M melanoma, 105%. Besides, the growth with MDA-MB-231 breast is 88%; in the test on RXF 393 renal it was 81.1%; with SF-268 CNS, 91.9%; with SF-295 CNS it was 97.9%; in the test with SF-539 CNS it was 99.9%; with UACC-257 melanoma, 86.2%. Also, in the test on M14 melanoma, the growth was 88.1%.

With `O=C(Nc1cccc(-n2ccc3c(NC(=O)c4ccccc4)nccc32)c1)c1ccc(N2CCOCC2)c(C(F)(F)F)c1`, the growth in the test with NCI-H23 lung is 28.1%; in the test with NCI-H226 lung, 33.5%; in the test with NCI-H322M lung it was 27%; with HOP-62 NSCLC it was 7.08% (active); in the test with NCI-H460 lung, 9.44% (active); in the test on NCI-H522 lung, -22.8% (active). Also, the growth in the test on A549/ATCC NSCLC was 8.39% (active); in the test on 786-0 renal, -12.3% (active); in the test on COLO 205 colon, -23.4% (active); with DU-145 prostate, 18.7%; in the test on K-562 leukemia, 5.25% (active); in the test with MALME-3M melanoma, 53.4%. The growth in the test on MDA-MB-231 breast is 20.8%; with RXF 393 renal, -59.8% (active); with SF-268 CNS, 24.2%; in the test on SF-295 CNS, -15.4% (active); in the test on SF-539 CNS, 11.9%; with UACC-257 melanoma, 58%. Further, the growth with M14 melanoma was 38.6%.

Turning to `COc1ccc(NC(=O)Cn2c(=O)sc3c(-c4ccc(Cl)cc4)cc(-c4ccc(Cl)cc4)nc32)cc1`, the growth is 91% in the test with NCI-H23 lung; 108% in the test with NCI-H226 lung; 95.1% in the test with NCI-H322M lung; 97.8% with HOP-62 NSCLC; 102% with NCI-H460 lung; 70% with NCI-H522 lung. Moreover, the growth in the test with A549/ATCC NSCLC was 96.7%; in the test with 786-0 renal, 88.7%; in the test with COLO 205 colon it was 100%; in the test on DU-145 prostate, 96.7%; with K-562 leukemia it was 85.1%; with MALME-3M melanoma it was 112%. Besides, the growth was 110% in the test on MDA-MB-231 breast; 110% in the test on RXF 393 renal; 93.1% in the test with SF-268 CNS; 95.8% in the test with SF-295 CNS; 98% in the test on SF-539 CNS; 115% in the test on UACC-257 melanoma. Besides, the growth with M14 melanoma was 94.1%.

Turning to `Cc1c2c(cc3c1[nH]c1ccccc13)C=NCC2`, the growth with NCI-H23 lung is 88.7%; with NCI-H226 lung, 93%; in the test with NCI-H322M lung, 99.7%; with HOP-62 NSCLC it was 96%; with NCI-H460 lung it was 95.5%; with NCI-H522 lung it was 75.1%. Moreover, the growth with A549/ATCC NSCLC was 91.5%; in the test on 786-0 renal, 80.8%; in the test with COLO 205 colon, 78.2%; in the test on DU-145 prostate, 94.9%; in the test on K-562 leukemia, 62.3%; in the test on MALME-3M melanoma, 103%. Also, the growth with MDA-MB-231 breast is 90.4%; with RXF 393 renal, 84.9%; in the test on SF-268 CNS it was 95.5%; in the test on SF-295 CNS, 92.4%; with SF-539 CNS, 92.8%; in the test on UACC-257 melanoma, 106%. Further, in the test on M14 melanoma, the growth is 91%.
